These results are taken from ChEMBL document CHEMBL4513216, “Probing the Open Global Health Chemical Diversity Library for Multistage-Active Starting Points for Next-Generation Antimalarials” (ACS Infect Dis, 2020).

SMILES strings stand for the structures. The whole screen tested about 69,000 compounds, of which about 8,600 (12%) showed an effect of 50% or more. What follows is part of a selection rich in strong results, with near analogues and random picks from the rest.

The test system of the test is Plasmodium berghei. Kind of test: Screen against P. berghei liver stage (PbLuc), transformed with Luciferase, at 10uM. The test is classed as functional, HepG2. Conditions: tested at 10 uM.
With `CC(C)N1CCc2nnc(COc3cncnc3)n2CC1`, the INHIBITION worked out at -2.25%. With `Cc1cc(C[C@@H]2CCC[C@H]2NCc2ccccc2F)on1`, the INHIBITION is on record as 75.3%. In the case of `Cc1ccc(C(C)N(C)CCS(=O)(=O)CCC(N)=O)cc1` (centres undefined) it was 56.3%; in that of `COc1ccnc(N2CCN(C(=O)CN3CCOCC3)CC2)n1`, 31.9%.

On to `CCCNC(=O)Nc1cc2c(cc1SC)OCCO2`, for which the INHIBITION was determined as 8.47%.

As for `CCC1=NC(SCC(=O)c2ccccc2)c2cc(CC)sc2N1` (centres undefined), the INHIBITION is 79.7%. As for `Cc1ccc(-c2cc(C(=O)N(C)Cc3noc4c3CCCC4)[nH]n2)o1`, the figure is 34.5%; as for `CCN(C(=O)CN1CCCC1c1ccc(F)cc1)c1ccccc1C` (centres undefined), -55.1%; as for `Cc1ccc(NC(=O)c2cc3c(=O)n(C)c(=O)n(C)c3nc2C)cc1Cl`, -6.83%. As for `Cc1ccc(NC(=O)C(C)n2ccc(C(F)(F)F)n2)nc1` (centres undefined), the INHIBITION was determined as 20.9%. As for `CS(=O)(=O)N[C@@H]1CCN(Cc2cccs2)[C@H]1Cc1cccnc1`, the INHIBITION was -21.4%. Take `Cc1occc1CNC(=O)C1(C)CCCN1C(=O)c1ccccc1` (centres undefined): the INHIBITION is recorded as 28.7%. Take `CNc1ccc(C)cc1C(=O)N1CCCC2(CCNC2)C1` (centres undefined): the INHIBITION amounted to 33.7%. Regarding `CCCc1cnc(C)nc1N1CCC(Cc2ccc(CO)cc2)C1` (centres undefined), the INHIBITION is 75%. Take `O=C(c1cc(C2CC2)nc2onc(-c3ccccc3)c12)N1CC[C@H](O)C1`: the INHIBITION was 28.5%. As for `O=C1C[C@H]2[C@@H](CCN2C(=O)c2ccc[nH]2)N1CCN1CCCC1`, the figure is 47.9%; as for `Fc1ccc(F)c(CN2CCC(c3cc4ncccc4cn3)CC2)c1`, 63.8%; as for `COCCC(=O)N1CC[C@@H]2O[C@@H](C)C[C@H]2C1`, 18.8%. As to `Cn1ncc(N2CCOCC2)c(Cl)c1=O`, the INHIBITION is given as 8.77%. For `Cc1nccn1CCC1CCCCN1C(=O)c1ccc(N(C)C)cc1` (centres undefined), the INHIBITION came to 66.9%. Regarding `CN(Cc1ccco1)C(=O)C1CCCc2ccccc21` (centres undefined), the INHIBITION was found to be 50.5%. `CC(Cc1cccc(Cl)c1)NC(=O)Nc1cnn(CC(N)=O)c1` (centres undefined): the INHIBITION is -11.4%.

With `Cn1cc(S(=O)(=O)N2CCCC2Cn2ccnc2)cn1` (centres undefined), the INHIBITION amounted to 34.4%.

For the compound `O=C(CN1CCCC1c1nc(Cc2ccc(F)cc2)no1)NC1CC1` (centres undefined), the INHIBITION was determined as 62%.

`Cc1nc2ccccc2n1Cc1cc(C(=O)N(C)C2CCOC2)n[nH]1` (centres undefined): the INHIBITION is -39.9%. On to `CC(C)NC(=O)[C@H]1CCS(=O)(=O)[C@@H]2CN(c3ncc(F)cn3)C[C@H]12`, for which the INHIBITION turned out to be -13%. `c1csc(CN2C[C@H]3CCC[C@@]3(COCC3CCOCC3)C2)n1`: the INHIBITION is listed as 49.7%. In the case of `CN(C)c1nc(NCCc2ccnn2C)ncc1F`, the INHIBITION is 42.3%. For `COCCN1CCOCC12CCN(c1cnccn1)CC2`, the INHIBITION is listed as 42.1%. Regarding `Cc1ccc(C(NCC(=O)N2CCNC(=O)C2)C(F)(F)F)cc1` (centres undefined), the INHIBITION amounted to 18.3%. As for `Cc1cc(C)c(CNC(=O)N(C)Cc2ccc(F)cc2)c(=O)[nH]1`, the figure is 7.27%; as for `Cc1ncc(CNC(=O)NCc2c(F)cccc2OC(F)F)s1`, 10.7%. Regarding `Cc1cc(N2CCOC(c3ccncn3)C2)ncn1` (centres undefined), the INHIBITION was determined as 26.7%. For the compound `O=C(NCCOC1CCCCC1)c1ccc(-c2ccco2)[nH]c1=O`, the INHIBITION worked out at -14.6%. As for `CS(=O)(=O)NCCNCc1ccc(Br)s1`, the figure is -40.7%; as for `CCS(=O)(=O)N1CCC2(CC1)CN(Cc1ccccn1)C(=O)CO2`, 35.8%. Regarding `Cc1cnn(CC2CCCCN2C(=O)c2ccccc2-n2cccn2)c1` (centres undefined), the INHIBITION is 38.8%. As to `CCC1CN(C)c2ccccc2CN1C(=O)CCn1cncn1` (centres undefined), the INHIBITION is listed as 44%. For the compound `O=C1CC(c2cccnc2)c2c(c(C(=O)O)cn2-c2cccc(F)c2)N1` (centres undefined), the INHIBITION is -18.3%. As to `c1ccc(CCCC2CN(Cc3ncc[nH]3)CCO2)cc1` (centres undefined), the INHIBITION is recorded as 28.5%. Turning to `Cc1cc(C(=O)N2C[C@@H]3CC[C@H]2CN(C(=O)c2ccncc2)C3)cs1`, the INHIBITION was 38%. Turning to `CCOC1CCN(CCc2nc(-c3cccc(Cl)c3)no2)CC1`, the INHIBITION was determined as 46.3%. In the case of `CCOC[C@H]1CC[C@H]2[C@H](CCN2C(=O)c2ccncc2F)O1` it was 41.4%; in that of `Cc1cccc(=O)n1CCC(=O)N(C)Cc1cccc2ncccc12`, 33.1%; in that of `Cc1nc(C)n(CC2CCCN2CC(=O)NCCC2=CCCCC2)n1` (centres undefined), 77.7%. On to `CCN(C)S(=O)(=O)N1CCCC(c2cccc(C(=O)O)c2)C1` (centres undefined), for which the INHIBITION stood at -5.38%. As for `Cc1ccc(CN2CCCn3c(nc(Cn4ccnc4)cc3=O)C2)o1`, the figure is 10%; as for `CCN(Cc1nc2c(cnn2C)c(=O)[nH]1)c1cc(C)cc(C)c1`, 64.7%. Take `CN1CC(C(=O)NCCc2ccc3c(c2)OCO3)CC1=O` (centres undefined): the INHIBITION is on record as 20%.

Take `CCN(CC)Cc1ccc(C(=O)NC2CCc3cc(Br)ccc32)o1` (centres undefined): the INHIBITION is 36.7%.

In the case of `CCOC(=O)CNC(=O)NCc1cccn1Cc1cccc(C)c1`, the INHIBITION is reported as 45.8%.

Turning to `Cc1ccc(CN2C[C@H](C(=O)N3CCCCO3)[C@@H]3CCO[C@@H]3C2)o1`, the INHIBITION was -12.1%. Turning to `CNC(=O)CN1CCC(NC(=O)Cc2ccc3c(c2)OCCO3)CC1`, the INHIBITION stood at -53.2%.

Consider `COCCn1c(=O)n(Cc2ccc(Cl)s2)c2cc(C(=O)O)ccc21`, for which the INHIBITION is listed as 32.3%.

Turning to `CCN(CC1CN(Cc2c(C)noc2C)CCO1)c1cccnn1` (centres undefined), the INHIBITION is reported as 44.9%. For `COc1ccc(C2SCC(=O)Nc3ccsc32)cc1` (centres undefined), the INHIBITION is 67.9%. In the case of `Cc1nn(C)c(C)c1NC(=O)CCn1ncc2ccc(Cl)cc21`, the INHIBITION was determined as -14.7%. With `CN(C)C(=O)N1CC2(CCN(S(C)(=O)=O)CC2)c2ccccc21`, the INHIBITION turned out to be -43.1%.

`O=C(C1CCOCC1)N1C[C@@H]2[C@@H](C1)OCC(=O)N2CC1CC1`: the INHIBITION stood at 7.96%. Consider `CCOc1cc2c(cc1CNC(Cc1cccs1)c1nccs1)OCO2` (centres undefined), for which the INHIBITION was 52%. Regarding `CCC(Cn1ccnc1)n1cnc2c(C)csc2c1=O` (centres undefined), the INHIBITION was found to be 14.9%. As for `Cc1ccc(C(=O)N2CCCC(Nc3ccc(F)cc3)C2)cc1` (centres undefined), the figure is 36%; as for `CC(=O)N1CCC(C(=O)N2CCCC(Cc3cccc(C)n3)C2)CC1` (centres undefined), -18.9%; as for `CC1=CCN(S(=O)(=O)c2cccc(C(=O)N3CCCN(C)CC3)c2)CC1`, 14%. In the case of `CC(O)CN1CCC(CNCc2ccccc2F)CC1` (centres undefined) it was -34.365%; in that of `O=C(CC1CC1)NCc1cn2c(n1)CN(C(=O)c1cccnc1)CC2`, -5.69%.

Turning to `Cc1nc(-c2ccccc2)n(CC(=O)NC(C)C)n1`, the INHIBITION is 31.2%. As for `Cc1ncsc1CN1C[C@@H](OCC(=O)N(C)C)[C@H]2OCCC[C@H]21`, the figure is -31.3%; as for `Cc1cc(C2CCCN2Cc2ccc(S(=O)(=O)N3CCCC3)o2)on1` (centres undefined), 19.2%.
